Source: PubChem BioAssay AID602376 (Johns Hopkins Ion Channel Center, 2012)
Entries with a potency or affinity are not part of this list. Inconclusive results are not listed. The source made the active and inactive calls.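 The calls were made as follows: active = raises choline transporter activity at one or more tested doses and gives a fitted dose-response curve; inconclusive = no clear call, values can overlap the other calls; inactive = no choline transporter activation at any dose, or no curve.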

Target: High affinity choline transporter 1 (Homo sapiens) (UniProt Q9GZV3)
Sequence (Q9GZV3 whole entry, looked up): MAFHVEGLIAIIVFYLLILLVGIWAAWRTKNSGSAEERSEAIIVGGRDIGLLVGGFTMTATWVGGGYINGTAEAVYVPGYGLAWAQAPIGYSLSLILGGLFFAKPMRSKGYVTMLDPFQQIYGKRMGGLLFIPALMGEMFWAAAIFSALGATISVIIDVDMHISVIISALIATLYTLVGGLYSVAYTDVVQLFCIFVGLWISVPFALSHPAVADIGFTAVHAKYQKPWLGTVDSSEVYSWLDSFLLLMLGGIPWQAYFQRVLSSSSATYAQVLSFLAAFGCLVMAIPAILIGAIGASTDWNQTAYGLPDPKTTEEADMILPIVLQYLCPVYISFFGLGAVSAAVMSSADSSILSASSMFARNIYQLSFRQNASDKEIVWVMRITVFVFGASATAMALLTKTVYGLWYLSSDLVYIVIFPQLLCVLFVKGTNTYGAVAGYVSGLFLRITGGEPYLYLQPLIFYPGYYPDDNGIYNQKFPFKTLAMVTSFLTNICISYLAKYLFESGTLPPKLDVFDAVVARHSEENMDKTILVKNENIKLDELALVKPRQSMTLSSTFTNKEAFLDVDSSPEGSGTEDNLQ
Test: CHT activators, dose response, cell-based, 10-point CRC, membrane potential dye (AID 602376)

SMILES	outcome
COc1ccc(-c2noc(CSc3nc4ccccc4c(=O)n3-c3ccccc3)n2)cc1OC	inactive
Cc1cccc2nc(-c3cccnc3)c(NCCC(C)C)n12	inactive
CC1Cc2cc(S(=O)(=O)N3CCN(c4ccccc4F)CC3)ccc2N1C(=O)C1CC1 (configuration not stated)	inactive
CCCCC(c1nnnn1C1CCCC1)N1CCN(C2CCCC2)CC1 (configuration not stated)	inactive
CN1CCN(CCCn2cnc3c(=O)oc4ccccc4c32)CC1	inactive
C/C(=N\NC(=O)c1nnn(-c2nonc2N)c1CN1CCC(C)CC1)c1cccc(Br)c1	inactive
COc1ccc(Br)cc1CN(C)C(=O)c1ccccc1OCc1c(C)noc1C	inactive
CCc1cccc(C)c1NC(=O)CN(C)Cc1ccc(Br)cc1	inactive
CCn1cc(C(=O)OCC(=O)OC2CC(C)CCC2C(C)C)c(=O)c2ccc(C)nc21 (configuration not stated)	inactive
CC(C)CCC(CCNCc1ccccn1)c1ccc(Cl)cc1 (configuration not stated)	inactive
CCOC(=O)c1c(C)n(-c2ccccc2)c2ccc(OCCN(C)C)cc12	inactive
CC(=O)N1CCN(c2ccccc2NC(=O)COc2cc(C)ccc2C(C)C)CC1	inactive
O=C1CCN(Cc2ccccc2)CCN1[C@H](COc1ccccc1)Cc1ccccc1	inactive
CCCCn1c(N)c(N(CCC(C)C)C(=O)c2ccc(COc3ccccc3)o2)c(=O)[nH]c1=O	inactive
Cc1nc(N(C)Cc2ccccc2)c2c(C)c(C)sc2n1	inactive
CCN1C(=NCc2ccccc2)N[C@@H](c2ccccc2)[C@H](C(=O)OC)[C@H]1C	inactive
CCC(C)Nc1nc(CN2CCOCC2)nc2sc3c(c12)CCC3 (configuration not stated)	inactive
CCN1CCc2nc(NC(=O)C(c3ccccc3)c3ccccc3)sc2C1	inactive
CC(C)CN(C(=O)CSc1nnc(-c2cccs2)n1N)c1c(N)n(Cc2ccccc2)c(=O)[nH]c1=O	inactive
CCc1cccc(OCCn2nc(C(=O)O)c3ccccc3c2=O)c1	inactive
COc1ccc(CN2CCC(N(CCc3ccccc3)Cc3ccccc3)CC2)c(OC)c1	inactive
CCOC(=O)c1c(NC(=O)CSc2nc3ccccc3o2)sc(C(C)=O)c1C	inactive
